SUMO Mot1 rescue = blocks SUMOylation pathway, rescuing yeast Mot1-301 growth; growth rescue, % at 18.8 µM; 1% of 320,000 active; S. cerevisiae Mot1-301 growth rescue, ATP luminescence, 38.5C; percent above DMSO median, 100 means doubled;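 active means every valid replicate shows activation above 250% relative to neutral control wells; inactive means the rest, any valid replicate at or below 250%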
SKN-1 inh = blocks SKN-1 activity in C. elegans; C. elegans VP596 Pgst-4::GFP/RFP ratio, acrylamide-induced, 24 h; inhibition, % at 21.8 µM; 0.49% of 360,000 active; AID 624304;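 active means interference check ratio from 0.5 to 1.5 plus GFP to RFP signal ratio inhibition reaching or exceeding a fixed threshold, cut at about 30% in these data, passing the limit was not always enough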
Efflux pump inh = inhibitors of Candida antifungal efflux pumps expressed in yeast; S. cerevisiae Candida pump triplex, Nile Red efflux; inhibition, % at 10 µM; 0.44% of 330,000 active;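 active means plate passing quality check with inhibition over a set limit, or well fluorescence over plate mean plus 4 SD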;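 further: Nile Red retained in pooled yeast measured as flow cytometry median fluorescence; higher means more Nile Red kept so more efflux inhibition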
sPLA2-III inh = Blocks human group III sPLA2 activity. Q9NZ20. QFRET BODIPY PC-A2 liposome hydrolysis, fluorescence. inhibition, % at 12.2 µM. 0.56% of 370,000 active. AID 743126;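 active means inhibition above mean plus 3 SD of compounds lying within the high and low control bounds, cut at about 19% in these data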
Target sequence (Q9NZ20 whole entry, looked up): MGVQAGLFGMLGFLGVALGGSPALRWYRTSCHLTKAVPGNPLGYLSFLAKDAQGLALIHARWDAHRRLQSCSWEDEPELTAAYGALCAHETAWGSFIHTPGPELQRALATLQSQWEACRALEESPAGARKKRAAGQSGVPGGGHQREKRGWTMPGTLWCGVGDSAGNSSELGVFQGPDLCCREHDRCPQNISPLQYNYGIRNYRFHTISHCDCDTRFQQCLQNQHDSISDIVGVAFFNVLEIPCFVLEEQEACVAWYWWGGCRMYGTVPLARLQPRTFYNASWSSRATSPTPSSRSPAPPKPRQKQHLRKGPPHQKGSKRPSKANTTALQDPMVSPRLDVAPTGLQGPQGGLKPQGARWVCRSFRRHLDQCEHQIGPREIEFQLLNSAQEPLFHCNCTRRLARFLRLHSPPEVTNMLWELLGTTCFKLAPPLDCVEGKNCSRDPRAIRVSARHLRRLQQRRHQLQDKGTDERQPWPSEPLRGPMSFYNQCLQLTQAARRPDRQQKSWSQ
Cmpd fluor yeast = counter-screen for efflux pump inhibitors: compound fluorescence. S. cerevisiae AD/pABC3, flow cytometry. fluorescence ratio to DMSO, % at 10 µM. shares compounds with Efflux pump inh. AID 588517. 4% of 1,700 active;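 active means fluorescence ratio to DMSO above its plate's cutoff, the plate mean ratio plus 5 SD, cut at about 210% in these data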;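 further: unstained yeast with no Nile Red so the signal is compound autofluorescence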
Mdr1 pump inh = inhibitors of Candida albicans Mdr1 efflux pump | AID 588518 | shares compounds with Efflux pump inh | 1% of 1,700 active | inhibition, % at 10 µM | S. cerevisiae AD/CaMDR1, Nile Red efflux, flow cytometry; in the data active means inhibition above about 26%;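 further: higher means more Nile Red retained so more efflux inhibition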
Cdr2 pump inh = Candida Cdr2 efflux pump inhibition; 4% of 1,700 active; shares compounds with Efflux pump inh; Nile Red retention ratio vs DMSO, % at 10 µM; S. cerevisiae AD/CaCDR2, Nile Red retention, flow cytometry; in the data active means Nile Red retention ratio vs DMSO above about 190%;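 further: higher ratio means more blocking of Cdr2 efflux of the dye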
Cdr1 pump inh = inhibitors of Candida albicans Cdr1 efflux pump; shares compounds with Efflux pump inh; S. cerevisiae AD/CaCDR1, Nile Red efflux, flow cytometry; inhibition, % at 10 µM; 1% of 1,700 active; AID 588522;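 active means inhibition above the screen-wide mean plus twice its standard deviation, cut at about 32% in these data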
A number is an active result. This is a sample that favours compounds with a hit; in the whole collection about 2.2% have one here.

What do the screens show for `Cc1cc(OCc2cc(C(=O)N(C)Cc3ccccn3)no2)cc(C)c1Cl`?
SUMO Mot1 rescue: inactive; SKN-1 inh: inactive; Efflux pump inh: inactive; sPLA2-III inh: inactive; Cmpd fluor yeast: inactive; Mdr1 pump inh: inactive; Cdr2 pump inh: inactive; Cdr1 pump inh: inactive

What do the screens show for `Cc1ccc2oc(C(=O)N3CCC(O)(c4cccc(C(F)(F)F)c4)CC3)c(C)c2c1`?
SUMO Mot1 rescue: inactive; SKN-1 inh: inactive; Efflux pump inh: 0.5; sPLA2-III inh: inactive; Cmpd fluor yeast: inactive; Mdr1 pump inh: inactive; Cdr2 pump inh: inactive; Cdr1 pump inh: inactive

How did NC(=O)c1nsc(C(=O)N(c2ccccc2)C(C(=O)NCc2ccc(F)cc2)c2ccco2)c1N (configuration not stated) do in these assays?
SUMO Mot1 rescue: inactive; SKN-1 inh: inactive; Efflux pump inh: 0.5; sPLA2-III inh: inactive; Cmpd fluor yeast: inactive; Mdr1 pump inh: inactive; Cdr2 pump inh: inactive; Cdr1 pump inh: inactive

What do the screens show for `O=c1c(-c2ccccc2)c[nH]n1-c1cccc([N+](=O)[O-])c1`?
SUMO Mot1 rescue: inactive; SKN-1 inh: inactive; Efflux pump inh: 1.0; sPLA2-III inh: inactive; Cmpd fluor yeast: inactive; Mdr1 pump inh: inactive; Cdr2 pump inh: inactive; Cdr1 pump inh: inactive

What do the screens show for `COc1ccc(-n2cc(-c3ccccc3)c3c(NN4CCOCC4)ncnc32)cc1`?
SUMO Mot1 rescue: inactive; SKN-1 inh: inactive; Efflux pump inh: 2.5; sPLA2-III inh: inactive; Cmpd fluor yeast: inactive; Mdr1 pump inh: inactive; Cdr2 pump inh: inactive; Cdr1 pump inh: inactive

What do the screens show for `CCOC(=O)N1CCN(C(=O)COc2cccc3c2CCN(Cc2ccccc2F)C3=O)CC1`?
SUMO Mot1 rescue: inactive; SKN-1 inh: inactive; Efflux pump inh: 2.7; sPLA2-III inh: inactive; Cmpd fluor yeast: inactive; Mdr1 pump inh: inactive; Cdr2 pump inh: inactive; Cdr1 pump inh: inactive

What do the screens show for `COC(=O)C1=C(C)N(Cc2ccc(Br)cc2)C(=S)NC1c1cccc(Br)c1` (configuration not stated)?
sPLA2-III inh: inactive

How did CSc1cc(N2CCOCC2)nc(-c2ccccc2Cl)n1 do in these assays?
SUMO Mot1 rescue: inactive; SKN-1 inh: inactive; Efflux pump inh: inactive; sPLA2-III inh: inactive; Cmpd fluor yeast: inactive; Mdr1 pump inh: inactive; Cdr2 pump inh: inactive; Cdr1 pump inh: inactive

What do the screens show for `CSc1nc2ccc(S(N)(=O)=O)cc2s1`?
SUMO Mot1 rescue: inactive; SKN-1 inh: inactive; Efflux pump inh: 12; sPLA2-III inh: inactive; Cmpd fluor yeast: inactive; Mdr1 pump inh: inactive; Cdr2 pump inh: inactive; Cdr1 pump inh: inactive

Results for Cc1ccc(/C=C2/SC(=O)N(CC(=O)N3CCOCC3)C2=O)s1 ?
SUMO Mot1 rescue: inactive; SKN-1 inh: inactive; Efflux pump inh: inactive; sPLA2-III inh: inactive

How did O=c1[nH][nH]c(-c2ccccc2O)c1C(C[N+](=O)[O-])c1ccccc1 (configuration not stated) do in these assays?
SUMO Mot1 rescue: inactive; SKN-1 inh: inactive; Efflux pump inh: 5.5; sPLA2-III inh: inactive; Cmpd fluor yeast: inactive; Mdr1 pump inh: inactive; Cdr2 pump inh: inactive; Cdr1 pump inh: inactive

How did COc1ccc(CCNC(=O)C(=O)NCC2OCCN2S(=O)(=O)c2ccc(C)cc2)cc1 (configuration not stated) do in these assays?
SUMO Mot1 rescue: inactive; SKN-1 inh: inactive; Efflux pump inh: inactive; sPLA2-III inh: inactive

What do the screens show for `CC(C)Sc1cc(N2CCOCC2)nc(-c2ccccc2)n1`?
SUMO Mot1 rescue: inactive; SKN-1 inh: inactive; Efflux pump inh: inactive; sPLA2-III inh: inactive; Cmpd fluor yeast: inactive; Mdr1 pump inh: inactive; Cdr2 pump inh: inactive; Cdr1 pump inh: inactive

How did COc1cccc(C(C(=O)NC(C)(C)C)N(C(=O)CCC(=O)Nc2cc(C)on2)C(C)C)c1OC (configuration not stated) do in these assays?
SUMO Mot1 rescue: inactive; SKN-1 inh: inactive; Efflux pump inh: inactive; sPLA2-III inh: inactive; Cmpd fluor yeast: inactive; Mdr1 pump inh: inactive; Cdr2 pump inh: inactive; Cdr1 pump inh: inactive

Results for CCN(CC)CCNc1ncnc2c1sc1nc(N3CCCC3)c3c(c12)CC(C)(C)OC3 ?
SUMO Mot1 rescue: inactive; SKN-1 inh: inactive; Efflux pump inh: inactive; sPLA2-III inh: inactive

What do the screens show for `COc1ccc(CNC(=O)C(=O)NCC2OCCN2S(=O)(=O)c2ccccc2)cc1` (configuration not stated)?
SUMO Mot1 rescue: inactive; SKN-1 inh: inactive; Efflux pump inh: inactive; sPLA2-III inh: inactive; Cmpd fluor yeast: inactive; Mdr1 pump inh: inactive; Cdr2 pump inh: inactive; Cdr1 pump inh: inactive

What do the screens show for `Cc1cc(C)c(S(=O)(=O)Nc2ccc(O)c(Sc3ncn[nH]3)c2)cc1C`?
SUMO Mot1 rescue: inactive; SKN-1 inh: inactive; Efflux pump inh: inactive; sPLA2-III inh: inactive; Cmpd fluor yeast: inactive; Mdr1 pump inh: inactive; Cdr2 pump inh: inactive; Cdr1 pump inh: inactive

What do the screens show for `CN1C(=O)CC2(C)C1=CCc1scnc12` (configuration not stated)?
SKN-1 inh: inactive; sPLA2-III inh: inactive

Assay outcomes deposited in PubChem BioAssay by several laboratories.
